Experiment [1] is described as follows: P-glycoprotein substrates identified in KB-3-1 adenocarcinoma cell line, qHTS therapeutic library screen (AID 1346986). Also: nearly all actives have a fitted effect of over 60% in size.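 Also: potency is for cytotoxicity meaning loss of cell viability.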 Summed up: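 Dose-response cytotoxicity, KB-3-1 vs P-gp-high KB-8-5-11, no colchicine in assay medium. Read: CellTiter-Glo at 72 h.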
(In general: Quantitative high-throughput screening tests each substance at several concentrations.)

Experiment [2] can be described thus: P-glycoprotein substrates identified in KB-8-5-11 adenocarcinoma cell line, qHTS therapeutic library screen (AID 1346987). Also: nearly all actives have a fitted effect of over 65% in size. As to activity change, negative = cytotoxicity: series mostly up to about 44 µM. An outline of the steps:
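Human cervical adenocarcinoma KB-8-5-11 cells, selected in colchicine to over-express P-gp and assayed without it, were exposed for 72 h to titrated compounds. An ATP-based luminescent viability signal gave AC50.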

Experiment [3] has as its target Furin (Homo sapiens) (UniProt P09958). Put plainly: Furin counterscreen qHTS for Zika virus inhibitors (AID 1347149). Also: nearly all actives have a fitted effect of over 70% in size. An outline of the steps: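 Counterscreen measures cleavage of 2 microM BOC-RVRR-AMC, below its ~15 microM Km, by 5 nM full-length human furin at pH 7.0 after a 15-min compound preincubation. Inhibition derives from the 15-min fluorescence increase at 37C.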
(A counterscreen serves to expose hits that act by an unwanted route or on another target.)

Experiment [4] deals with Zika virus NS2B-NS3 protease (linked construct). Put plainly: Confirmatory screen NINDS AMC qHTS for Zika virus inhibitors (AID 1347152). Also: nearly all actives have a fitted effect of over 70% in size. Summed up: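 Linked NS2B-NS3 1 nM, Tris pH 8.0/0.01% Tween 20; cpd 15 min RT dark; + Nle-KRR-AMC 10 µM (Km 18.3 µM); read 0 and 15 min, 340/450 nm; %inh vs controls, 4-param Hill.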
The test system of experiment [5] is Zika virus NS2B-NS3 protease (unlinked complex). Nature of the experiment: Confirmatory screen GU AMC qHTS for Zika virus inhibitors (AID 1347153).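 Also: enzyme at 25 nM with substrate at 10 µM below its Km of 18.3 µM; nearly all actives have a fitted effect of over 70% in size.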 The note with it: Recombinant NS2B-NS3 protease, AMC substrate fluorescence. Summed up: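 Fluorescence change (ex 340/em 450 nm) over 15 min, ~20% substrate conversion, normalized to no-inhibitor and no-enzyme controls, then Hill-fitted. Unlinked protease at 25 nM; AMC peptide 10 µM.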

Records with an inconclusive call do not appear. Entries that show only a call come without a potency. Values without a mark were called inactive. The source made the active and inactive calls. Calls follow the shape of the dose curve; as a rule, active = well fitted curve in the direction sought with a large enough effect; inconclusive = small, poorly fitted or top-dose-only effect, or another doubt; inactive = no such curve, though single readings can be large; an effect the other way counts as inactive or inconclusive.
Potency is read from the fitted curve at half-maximal effect.

Sequence of Furin (Homo sapiens) (P09958 whole entry, looked up): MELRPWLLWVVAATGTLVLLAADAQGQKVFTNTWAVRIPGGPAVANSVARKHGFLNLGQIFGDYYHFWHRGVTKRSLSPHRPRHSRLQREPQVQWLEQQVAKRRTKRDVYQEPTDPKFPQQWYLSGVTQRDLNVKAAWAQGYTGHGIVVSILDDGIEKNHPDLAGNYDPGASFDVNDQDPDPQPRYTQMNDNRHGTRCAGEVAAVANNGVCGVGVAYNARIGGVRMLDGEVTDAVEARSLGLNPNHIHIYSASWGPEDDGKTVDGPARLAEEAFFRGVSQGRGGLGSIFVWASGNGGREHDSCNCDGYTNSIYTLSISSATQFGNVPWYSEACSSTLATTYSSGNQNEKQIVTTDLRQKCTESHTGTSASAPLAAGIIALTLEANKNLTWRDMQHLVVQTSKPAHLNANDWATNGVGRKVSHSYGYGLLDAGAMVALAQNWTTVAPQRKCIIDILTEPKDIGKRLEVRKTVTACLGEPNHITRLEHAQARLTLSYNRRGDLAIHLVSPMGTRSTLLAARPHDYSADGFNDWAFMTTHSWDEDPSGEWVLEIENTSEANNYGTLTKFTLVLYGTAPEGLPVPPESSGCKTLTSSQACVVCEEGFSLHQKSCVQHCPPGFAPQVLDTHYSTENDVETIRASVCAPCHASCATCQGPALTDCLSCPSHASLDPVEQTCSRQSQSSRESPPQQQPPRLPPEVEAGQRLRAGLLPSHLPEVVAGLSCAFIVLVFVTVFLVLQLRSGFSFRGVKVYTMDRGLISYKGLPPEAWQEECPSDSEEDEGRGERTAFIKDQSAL

As for `CC(=O)Nc1nc(C)c(-c2nc(N3CCCC(O)C3)no2)s1` (stereo unspecified), the Potency is 13 µM (active) in experiment [1] and 18.4 µM (active) in experiment [2].
On the same counts, the results for `COc1ccc2[nH]c(=O)c3c(c2c1)OC(C)(C)C=C3` are “inactive” and “inactive”.
As to `CC(=O)c1c(C)cc2cccc(O)c2c1O[C@@H]1O[C@H](CO)[C@@H](O)[C@H](O)[C@H]1O`, the Potency result in experiment [1] and in experiment [2] was “inactive” in each case.
Take `CC1=CC2/C=C(\C)CCC(O)C/C=C/C(=O)OC23C(=O)NC(CC(C)C)C3C1C` (stereo unspecified): the Potency entry in experiment [1] and in experiment [2] was “inactive” in each case.
Consider `C[C@H](Nc1cc2c(-c3ccc4c(c3)OCO4)noc2cn1)c1ccccc1`, for which the Potency result in experiment [1] and in experiment [2] was “inactive” throughout.
With `C=CCCN1CCC2(CC1)CN(C(=O)c1c(F)cccc1F)c1ccc(Cl)cc12`, the Potency result in experiment [1] and in experiment [2] was “inactive” throughout.
For the compound `O=C(c1cc(Cc2n[nH]c(=O)c3ccccc23)ccc1F)N1CCCNCC1`, the Potency entry in experiment [1] and in experiment [2] was “inactive” throughout.
On to `CC(C)(CO)c1cc2cc(NC(=O)C3(c4ccc5c(c4)OC(F)(F)O5)CC3)c(F)cc2n1CC(O)CO` (stereo unspecified), for which the Potency entry in experiment [1] and in experiment [2] was “inactive” in each case.
Turning to `COc1ccc(-c2ccc3c(N4CCOCC4C)nc(N4CCOCC4C)nc3n2)cc1CO` (stereo unspecified), the Potency in experiment [1] and in experiment [2] was 0.0731 µM (active) throughout.
Take `C=C1C(=O)OC2/C=C(\CO)CC/C=C(\C=O)C(O)C(OC(=O)C(C)CC)C12` (stereo unspecified): the Potency result in experiment [1] and in experiment [2] was “inactive” in each case.
In the case of `CC#CC(=O)Nc1ccc2ncnc(Nc3cccc(Br)c3)c2c1`, the Potency in experiment [1] was 10.3 µM (active); in experiment [2], 11.6 µM (active).
Take `Cn1ncnc1[C@@H]1c2n[nH]c(=O)c3cc(F)cc(c23)N[C@H]1c1ccc(F)cc1`: the Potency entry in experiment [1] and in experiment [2] was “inactive” each time.
In the case of `COc1c(C(C)C)c(O)c(O)c2c1C(OC)[C@H]1OC(=O)[C@@]23CCCC(C)(C)[C@H]13` (stereo partly specified), the Potency entry in experiment [1] and in experiment [2] was “inactive” throughout.
On to `C=C(C)C1CCC2(C(=O)O)CCC3(C)C(CCC4C5(C)C(C=O)C(O)C(C)(C)C5CCC43C)C12` (stereo unspecified), for which the Potency result in experiment [1] and in experiment [2] was “inactive” each time.
Consider `COc1cccc(CN(C(=O)CC(C)(C)C)[C@H]2C[C@H](C(=O)N3CCNCC3)N(Cc3ccc4c(c3)OCO4)C2)c1`, for which the Potency result in experiment [1] and in experiment [2] was “inactive” throughout.
As for `COc1ccc(C(=O)O[C@H]2C=COC=C3C=C4C(=O)N(C)C(=S)C(=O)N4[C@@H]32)cc1Oc1cc(C=O)ccc1O`, the Potency result in experiment [1] and in experiment [2] was “inactive” throughout.
On to `CCN(Cc1cc(Nc2nc(C)cn3c(-c4cn[nH]c4)cnc23)sn1)C(C)(C)CO`, for which the Potency in experiment [1] is 0.0103 µM (active); in experiment [2], 0.411 µM (active).
On to `O=C(O)c1cc(N(Cc2ccc(C3CCCCC3)cc2)C(=O)c2ccc(Oc3ccccc3)cc2)ccc1O`, for which the Potency is 15.6 µM (active) in experiment [3], 12.4 µM (active) in experiment [4] and 9.87 µM (active) in experiment [5].
`CC(C)(C)Sc1c(CC(C)(C)C(=O)O)n(Cc2ccc(Cl)cc2)c2ccc(OCc3ccc4ccccc4n3)cc12`: in experiment [4], the Potency was 31.2 µM (active).
Regarding `Cc1c(C2=CCN(C(=O)N(C)C(C)C)CC2)nnn1-c1cccnc1F`, in experiment [2], the Potency result was “inactive”.
Consider `Cc1cc(OCCCS(C)(=O)=O)cc(C)c1-c1cccc(COc2ccc3c(c2)OCC3CC(=O)O)c1` (stereo unspecified), for which the Potency result in experiment [2] is “inactive”.
With `CS(=O)(=O)NC(=O)CCC/C=C\C[C@H]1C(=O)C[C@@H](O)[C@@H]1/C=C/[C@H](O)COc1ccccc1`, the Potency result in experiment [2] was “inactive”.
On to `COc1cc2nc(N3CCN(C(=O)c4ccco4)C4CCCCC43)nc(N)c2cc1OC` (stereo unspecified), for which the Potency in experiment [2] was 14.6 µM (active).
Regarding `CC(CN(C)C)CN1c2ccccc2S(=O)(=O)c2ccccc21` (stereo unspecified), the Potency entry in experiment [2] is “inactive”.
Take `COc1cc(-c2nc(N[C@H](CO)Cc3ccccc3)ccc2C(=O)NCCOc2ccccc2)cc(OC)c1OC`: the Potency entry in experiment [2] is “inactive”.
Take `O=C(NC[C@H]1CN(c2ccc(N3CCOCC3=O)cc2)C(=O)O1)c1ccc(Cl)s1`: in experiment [2], the Potency result is “inactive”.
In the case of `CC(C)(C)[C@H](NC(=O)c1ccc(N)c(Cl)c1)C(=O)N1CCC[C@H]1C(=O)N[C@H](C#N)CC(=O)O`, the Potency entry in experiment [2] is “inactive”.
Turning to `C[C@H]1CC[C@@]2(OC1)O[C@H]1CC3[C@@H]4CC[C@@H]5C[C@@H](O[C@@H]6O[C@H](CO)[C@@H](O[C@@H]7O[C@@H](C)[C@H](O)[C@@H](O)[C@H]7O)[C@H](O)[C@H]6O[C@@H]6O[C@H](CO)[C@@H](O)[C@H](O)[C@H]6O)CC[C@]5(C)C4CC[C@]3(C)[C@H]1[C@@H]2C` (stereo partly specified), in experiment [2], the outcome is “inactive [at 9.29 µM]”.
With `CNCc1cc(-c2ccccc2F)n(S(=O)(=O)c2cccnc2)c1`, the Potency result in experiment [2] is “inactive”.
Same read-out and setting: in the case of `CC(C)(O)C(=O)N1CCN(c2ccc(C(F)(F)F)c(C3=C(c4c[nH]c5ccccc45)C(=O)NC3=O)c2)CC1` it was “inactive”; in that of `COC(=O)c1ccnc(-c2cc(C(=O)Nc3ccc(C4(N)CC4)cc3)ccn2)c1`, “inactive”; in that of `Fc1ccc(-c2nc(-c3c(F)cccc3F)[nH]c2-c2ccncc2)cc1`, “inactive”.
With `C=C1CCCC2(C)CCC(C(C)(C)OC3OC(C)C(O)C(O)C3OC(=O)/C(C)=C\C)CC12` (stereo unspecified), in experiment [2], the Potency result was “inactive”.
On the same count and under the same terms, with `C1CNCCN1` the entry was “inactive”.
Same read-out and setting: in the case of `Cn1cc(-c2ccc(S(=O)(=O)n3ccc(/C=C/C(=O)Nc4ccccc4N)c3)cc2)cn1` it was 2.59 µM (active).
Still for that read-out and setting: in the case of `CC1CCC(=O)CC(SCC(O)C(=O)O)CCC(=O)O1` (stereo unspecified) it was “inactive”.
Turning to `CCC(C)(OC(C)=O)C(=O)O[C@H]1[C@H](OC(C)=O)[C@]2(CO)[C@H](O)[C@H](O)[C@]3(C)C(=CCC4[C@@]5(C)CC[C@H](O[C@@H]6O[C@H](C(=O)O)[C@@H](O)[C@H](O[C@@H]7OC[C@H](O)[C@H](O[C@@H]8OC[C@H](O)[C@H](O)[C@H]8O)[C@H]7O)[C@H]6O[C@@H]6O[C@H](CO)[C@@H](O)[C@H](O)[C@H]6O)C(C)(C)C5CC[C@]43C)[C@@H]2CC1(C)C` (stereo partly specified), in experiment [2], the activity change, negative = cytotoxicity is -29% [at 9.29 µM].
